Activity calls are given as the source filed them. Unless noted, no rule for the calls is given here.
Tests used:
[1] = test system: Wnt5a (protein binding on small-molecule microarray); experiment: Wnt5a binders on small-molecule microarray, primary screen, biophysical, 635/667 nm fluorescence (AID 1142); conditions: 635 nm fluorescence, higher = more signal;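 also: fluorescence read at 667 nm with signal to noise per printed feature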
[2] = cell viability in Huh7 cells, primary screen, cytotoxicity control for HCV replication inhibitor project, CellTiter-Glo luminescence, basal, 48 h (AID 1143); conditions: Huh7 HCV replicon, higher = more signal, called active from +8 up or from −8 down;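 also: Huh7 hepatoma cells carrying a hepatitis C replication reporter with no stimulus; test concentration not given here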
[3] = P. aeruginosa biofilm formation inhibitors, primary screen, PAO1 strain, BacTiter-Glo luminescence, LB-PBS (AID 1144); conditions: 12 h, higher = more signal
[4] = CREB reporter modulators without forskolin, primary screen, cell-based, PC12, CRE-LacZ reporter, unstimulated (AID 1145); conditions: no forskolin, luminescence, 4.5 h, higher = more signal, called active from +8 up or from −8 down
[5] = CREB reporter modulators under forskolin, primary screen, cell-based, PC12, CRE-LacZ reporter, forskolin-stimulated (AID 1146); conditions: luminescence, 4.5 h, higher = more signal, called active from +8 up or from −8 down;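 also: PC12 cells with 6xCRE LacZ reporter stimulated by forskolin 10 µM; beta-galactosidase reporter signal reflecting CREB driven transcription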
[6] = biological target: Streptavidin (Streptomyces avidinii) (UniProt P22629); experiment: streptavidin binders on small-molecule microarray, primary screen, artefact control for SMM compound annotation, biophysical, 635/667 nm fluorescence (AID 1147); conditions: streptavidin binding, higher = more signal;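 also: signal reflects streptavidin binding to arrayed compounds as a control protein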
[7] = small-molecule binders of probe aInhba, primary screen, biochemical, small-molecule microarray, 635/667 nm fluorescence (AID 1148); conditions: higher = more signal;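 also: score merges 667nm spot fluorescence with signal-to-noise for antibody binding to printed compounds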
Torsin-1A (Homo sapiens) [8] = biological target: Torsin-1A (Homo sapiens) (UniProt O14656); experiment: torsin A binders from cell lysate, primary screen, small-molecule microarray, wild-type, 635/667 nm (AID 1149); conditions: COS7 hTOR1A-WT lysate, 635 nm fluorescence, higher = more signal
Torsin-1A (Homo sapiens) [9] = biological target: Torsin-1A (Homo sapiens) (UniProt O14656); experiment: small-molecule binders of mutant TOR1A in lysate, primary screen, cell lysate, small-molecule microarray, COS7 lysate, 635/667 nm fluorescence (AID 1150); conditions: COS7 hTOR1A mutant lysate, 635 nm fluorescence, higher = more signal;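 also: score pools 667 nm emission and signal to noise measuring lysate protein binding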
[10] = test system: Sonic hedgehog protein (Shh); experiment: small-molecule binders of Shh protein, primary screen, biochemical, small-molecule microarray, 635/667 nm fluorescence (AID 1151); conditions: small-molecule microarray binding, 635 nm fluorescence; higher = more signal;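 also: Shh protein binding to compounds spotted on small-molecule microarray slides; score combines spot fluorescence intensity with signal-to-noise across triplicate slides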
[11] = E. coli DRC41 culture turbidity changes, primary screen, E. coli filamentation inducer project, strain DRC41, OD650, 48 h (AID 1152);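 also: E. coli MC1000 strain DRC41 lacking acrAB efflux pump and sulA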; conditions: E. coli DRC41 (acrAB sulA), higher = more signal, called active from +8 up or from −8 down
[12] = small-molecule binders of probe aLefty1, primary screen, biochemical, small-molecule microarray, 635/667 nm fluorescence (AID 1153); conditions: higher = more signal;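 also: score merges spot fluorescence with signal-to-noise ratio from the scanned slide images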
[13] = PSAC antagonists in infected red cells, primary screen, cell-based, P. falciparum Indochina, OD700, 1 h (AID 1154); conditions: P. falciparum Indochina infected RBC osmotic lysis, higher = more signal, called active from +8 up or from −8 down
[14] = PSAC antagonists in infected red cells, primary screen, cell-based, P. falciparum Indochina, OD700, 2 h (AID 1155);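 also: lysis reports solute entry through the parasite surface anion channel PSAC; channel blockers reduce lysis of infected cells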; conditions: P. falciparum Indochina infected erythrocytes, osmotic lysis OD700; higher = more signal, called active from +8 up or from −8 down
[15] = osmotic lysis modulators in infected erythrocytes, primary screen, PSAC antagonist project, cell-based, P. falciparum Indochina, OD700, 3 h (AID 1156); conditions: higher = more signal, called active from +8 up or from −8 down
[16] = PSAC antagonists in infected red cells, primary screen, cell-based, P. falciparum Indochina, OD700, 18 h (AID 1157); conditions: P. falciparum Indochina infected erythrocytes, osmotic lysis OD700, 18 h; higher = more signal, called active from +8 up or from −8 down
[17] = modulators of S6 phosphorylation in cells, primary screen, cell-based, A549, cytoblot, luminescence, serum-stimulated (AID 1158); conditions: A549 phospho-S6 cytoblot, 5 h, higher = more signal;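 also: serum-stimulated A549 lung adenocarcinoma cells; signal is phosphorylated S6 detected by cytoblot immunostaining with HRP secondary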
[18] = biological target: NADPH oxidase 2 (Homo sapiens) (UniProt P04839); experiment: NOX2-dependent H2O2 signal modulators, primary screen, NOX inhibitor project, cell-based, HEK293-NOX2, PMA-stimulated, Amplex Red fluorescence (AID 1159); conditions: 45 min, higher = more signal, called active from +8 up or from −8 down; also: test concentration not given here
[19] = biological target: NADPH oxidase 4 (Homo sapiens) (UniProt Q9NPH5); experiment: NOX4-dependent H2O2 signal modulators, primary screen, NOX inhibitor project, cell-based, HEK293-NOX4, tetracycline-induced, Amplex Red fluorescence (AID 1160); conditions: 45 min, higher = more signal, called active from +8 up or from −8 down
[20] = biological target: NADPH oxidase 5 (Homo sapiens) (UniProt Q96PH1); experiment: NOX5-dependent H2O2 signal modulators, primary screen, NOX inhibitor project, cell-based, HEK293-NOX5, Amplex Red fluorescence (AID 1161); conditions: HEK293-NOX5, ionomycin, 45 min, higher = more signal
Chain of NADPH oxidase 5 (Homo sapiens) (Q96PH1 whole entry, looked up): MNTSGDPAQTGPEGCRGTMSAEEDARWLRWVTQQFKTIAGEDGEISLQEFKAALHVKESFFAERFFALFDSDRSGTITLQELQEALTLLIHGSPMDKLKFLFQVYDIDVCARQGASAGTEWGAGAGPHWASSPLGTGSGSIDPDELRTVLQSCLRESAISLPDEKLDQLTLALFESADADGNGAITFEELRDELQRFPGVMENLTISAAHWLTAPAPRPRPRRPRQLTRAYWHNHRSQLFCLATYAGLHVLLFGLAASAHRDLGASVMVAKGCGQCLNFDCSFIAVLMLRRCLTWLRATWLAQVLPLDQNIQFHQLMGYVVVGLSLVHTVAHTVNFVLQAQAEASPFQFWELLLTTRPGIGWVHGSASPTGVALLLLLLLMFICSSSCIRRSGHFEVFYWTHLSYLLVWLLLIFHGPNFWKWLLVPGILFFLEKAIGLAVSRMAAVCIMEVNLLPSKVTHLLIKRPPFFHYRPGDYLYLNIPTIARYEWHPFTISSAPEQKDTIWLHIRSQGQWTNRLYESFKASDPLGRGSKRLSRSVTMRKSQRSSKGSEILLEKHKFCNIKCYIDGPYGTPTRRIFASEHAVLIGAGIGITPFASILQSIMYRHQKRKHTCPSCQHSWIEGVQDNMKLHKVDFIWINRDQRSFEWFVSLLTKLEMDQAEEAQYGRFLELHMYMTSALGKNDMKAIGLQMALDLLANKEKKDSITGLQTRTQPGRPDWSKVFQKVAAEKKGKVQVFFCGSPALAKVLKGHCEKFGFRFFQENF

Chain of Streptavidin (Streptomyces avidinii) (P22629 whole entry, looked up): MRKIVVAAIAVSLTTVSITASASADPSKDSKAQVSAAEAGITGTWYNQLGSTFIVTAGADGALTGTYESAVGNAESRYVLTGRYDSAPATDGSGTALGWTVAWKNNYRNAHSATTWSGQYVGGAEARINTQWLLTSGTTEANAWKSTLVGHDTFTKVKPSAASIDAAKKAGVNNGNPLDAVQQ
Chain of Torsin-1A (Homo sapiens) (O14656 whole entry, looked up): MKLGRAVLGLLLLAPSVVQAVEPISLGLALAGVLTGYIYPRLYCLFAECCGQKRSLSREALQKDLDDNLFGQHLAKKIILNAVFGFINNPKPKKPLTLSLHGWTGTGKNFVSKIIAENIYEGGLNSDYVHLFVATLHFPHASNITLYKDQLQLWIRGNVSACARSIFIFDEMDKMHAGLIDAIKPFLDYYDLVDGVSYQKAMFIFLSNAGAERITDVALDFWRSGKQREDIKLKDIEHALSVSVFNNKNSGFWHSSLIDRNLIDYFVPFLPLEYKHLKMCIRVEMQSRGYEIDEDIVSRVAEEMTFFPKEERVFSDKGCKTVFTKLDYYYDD
Chain of NADPH oxidase 2 (Homo sapiens) (P04839 whole entry, looked up): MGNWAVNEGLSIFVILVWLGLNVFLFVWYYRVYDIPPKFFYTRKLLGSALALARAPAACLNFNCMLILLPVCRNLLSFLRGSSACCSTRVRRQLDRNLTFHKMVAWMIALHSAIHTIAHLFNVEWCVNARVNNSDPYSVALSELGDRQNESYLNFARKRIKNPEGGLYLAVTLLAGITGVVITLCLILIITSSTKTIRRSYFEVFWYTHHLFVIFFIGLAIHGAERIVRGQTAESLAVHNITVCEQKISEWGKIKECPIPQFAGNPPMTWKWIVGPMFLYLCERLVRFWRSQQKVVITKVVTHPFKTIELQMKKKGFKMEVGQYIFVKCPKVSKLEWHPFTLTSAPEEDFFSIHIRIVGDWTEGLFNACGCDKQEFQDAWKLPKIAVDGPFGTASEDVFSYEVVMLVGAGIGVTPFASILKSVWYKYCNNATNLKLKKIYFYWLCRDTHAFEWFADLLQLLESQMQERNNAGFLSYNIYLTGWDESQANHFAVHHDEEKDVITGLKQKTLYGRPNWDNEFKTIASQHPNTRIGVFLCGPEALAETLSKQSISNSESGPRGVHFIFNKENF
Chain of NADPH oxidase 4 (Homo sapiens) (Q9NPH5 whole entry, looked up): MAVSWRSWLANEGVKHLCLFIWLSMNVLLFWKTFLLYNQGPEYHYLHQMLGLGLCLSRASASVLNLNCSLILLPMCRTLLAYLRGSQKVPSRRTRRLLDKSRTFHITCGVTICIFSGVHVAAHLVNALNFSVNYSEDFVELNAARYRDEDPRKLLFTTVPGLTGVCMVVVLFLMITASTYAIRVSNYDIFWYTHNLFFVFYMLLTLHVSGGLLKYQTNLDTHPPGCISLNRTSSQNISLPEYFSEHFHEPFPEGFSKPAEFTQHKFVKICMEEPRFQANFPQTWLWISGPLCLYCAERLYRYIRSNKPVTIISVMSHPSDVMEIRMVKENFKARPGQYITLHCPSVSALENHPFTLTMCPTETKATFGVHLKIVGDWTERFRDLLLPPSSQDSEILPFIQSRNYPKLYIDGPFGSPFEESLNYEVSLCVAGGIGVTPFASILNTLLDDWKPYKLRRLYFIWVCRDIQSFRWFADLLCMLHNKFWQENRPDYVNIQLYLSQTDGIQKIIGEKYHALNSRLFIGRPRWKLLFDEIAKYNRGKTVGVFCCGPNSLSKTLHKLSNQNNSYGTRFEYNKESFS

| SMILES | composite z-score [1] | z-score [2] | z-score [3] | z-score [4] | z-score [5] | composite z-score [6] | composite z-score [7] | composite z-score (Torsin-1A (Homo sapiens) [8]) | composite z-score (Torsin-1A (Homo sapiens) [9]) | composite z-score [10] | z-score [11] | composite z-score [12] | z-score [13] | z-score [14] | z-score [15] | z-score [16] | z-score [17] | z-score [18] | z-score [19] | z-score [20] |
| --- | --- | --- | --- | --- | --- | --- | --- | --- | --- | --- | --- | --- | --- | --- | --- | --- | --- | --- | --- | --- |
| C#CCCCON=C1[C@H]2CCn3c(=O)n(-c4ccccc4)c(=O)n3[C@H]2[C@H](O)[C@@H]2O[C@H]12 | 0.0823 | -0.146 (inactive) | 0.423 (inactive) | -0.112 (inactive) | 0.462 (inactive) | -0.126 | -0.23 | 0.494 | 1.27 | 0.504 | 0.555 (inactive) | -0.19 | 0.116 (inactive) | -1.22 (inactive) | 0.43 (inactive) | -2.27 (inactive) | 3.11 | -0.858 (inactive) | 0.137 (inactive) | 0.607 |
| Cc1ccc(S(=O)(=O)N[C@H]2COC(=O)CC=C[C@H](C)[C@@H](NS(=O)(=O)c3ccc(C)cc3)COC(=O)CC=C[C@@H]2C)cc1 | -0.11 | -0.591 (inactive) | -0.681 (inactive) | -0.008 (inactive) | 0.556 (inactive) | 1.17 | -0.0645 | 0.649 | 0.741 | 0.483 | 0.373 (inactive) | -0.147 | 0.334 (inactive) | 0.283 (inactive) | 0.654 (inactive) | 0.441 (inactive) | -1.01 | 0.152 (inactive) | -1.92 (inactive) | -1.01 |
| CC(C)(C)N1C(=O)[C@H]2[C@H]3[C@H](O)[C@H](O)CC(=O)[C@H]3CC[C@H]2C1=O | -0.0509 | -1.06 (inactive) | 0.925 (inactive) | 0.62 (inactive) | 0.95 (inactive) | -0.0955 | -0.0405 | 0.128 | 0.29 | 0.696 | -0.714 (inactive) | -0.144 | -0.0882 (inactive) | 0.499 (inactive) | -0.933 (inactive) | 0.183 (inactive) | 1.23 | 1.22 (inactive) | -1.36 (inactive) | 0.0957 |
| C[n+]1ccc(-c2ccc(CO)cc2)cc1 | -0.0113 | 0.0559 (inactive) | 0.466 (inactive) | 0.919 (inactive) | 0.723 (inactive) | 2.72 | -0.0209 | 0.565 | 1.67 | 2.14 | 0.209 (inactive) | -0.0303 | -0.8 (inactive) | -0.376 (inactive) | -1.05 (inactive) | -0.0148 (inactive) | -0.6 | -0.225 (inactive) | -0.0911 (inactive) | -3.04 |
| CCc1cc2c(nc1CC)CCN(CCC(C)=NO[C@@H](C)c1cn([C@H](CO)Cc3ccccc3)nn1)C2 | -0.144 | -0.519 (inactive) | 0.434 (inactive) | -0.892 (inactive) | -1.03 (inactive) | 0.453 | -0.0087 | 1.1 | 0.216 | 0.961 | 0.0933 (inactive) | -0.0011 | 4.48 (inactive) | 0.586 (inactive) | -0.0919 (inactive) | 0.49 (inactive) | 0.434 | -1.4 (inactive) | 0.033 (inactive) | 0.858 |
| CC(C)CON=C1C[C@@H](O)[C@@H](O)[C@@H]2[C@@H]3C(=O)N(C4CCCCC4)C(=O)[C@@H]3CC[C@H]12 | 0.298 | 0.0498 (inactive) | -0.52 (inactive) | 1.7 (inactive) | -0.061 (inactive) | 0.451 | 0.125 | 0.792 | 0.375 | 0.72 | 0.539 (inactive) | -0.101 | -0.172 (inactive) | 0.193 (inactive) | 0.168 (inactive) | 0.0575 (inactive) | -0.545 | -0.671 (inactive) | -0.118 (inactive) | -0.246 |
| CC(C)=NO[C@H](C)c1cn([C@H](CO)Cc2ccccc2)nn1 | -0.179 | -0.684 (inactive) | 0.159 (inactive) | 1.61 (inactive) | 0.112 (inactive) | 1.14 | -0.0178 | -0.232 | 0.015 | -0.195 | -2.06 (inactive) | -0.142 | 0.29 (inactive) | 0.0191 (inactive) | -0.188 (inactive) | 0.269 (inactive) | 0.225 | 0.849 (inactive) | -0.311 (inactive) | -0.281 |
| O=C1C[C@@H](O)[C@@H](O)[C@@H]2[C@@H]3C(=O)N(Cc4ccc5c(c4)OCO5)C(=O)[C@@H]3CC[C@H]12 | -0.005 | -0.104 (inactive) | -0.396 (inactive) | 0.516 (inactive) | 0.244 (inactive) | 0.139 | -0.152 | 0.0825 | 0.339 | 0.256 | -0.116 (inactive) | -0.104 | 1.52 (inactive) | 0.14 (inactive) | -0.582 (inactive) | 0.207 (inactive) | -0.196 | -0.148 (inactive) | 0.314 (inactive) | -0.36 |

Source: PubChem BioAssay
